From PubChem BioAssay
NS1 function inh: influenza NS1 inhibition; Potency, µM (top dose mostly 46.1 µM), without a hit: top-dose activity, positive = more growth; 270,000 tested, 0.4% active; calls by dose curve; further: potency means the concentration at half of the fitted maximal effect; actives are rising curves; nearly all actives have a fitted effect of over 50% in size
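OD600 was taken as the measure of yeast growth restored by compound in an NS1-expressing S. cerevisiae strain. Cells had been washed out of glucose medium and diluted 1:100 into galactose -URA medium, pH 6.0.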
Cruzain Triton: cruzain (T. cruzi) inhibition with detergent. P25779. Potency, µM, without a hit: max response, negative = inhibition, actives largely listed as inhibitors. purified cruzain, Z-FR-AMC fluorescence, 0.01% Triton. 200,000 tested, 0.43% active;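 further: potency means the concentration at half of the fitted maximal effect; plate controls were neutral wells for no effect and buffer without enzyme for full effect; nearly all actives have a fitted effect of over 40% in size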
Target sequence (P25779 123-467 limits assumed): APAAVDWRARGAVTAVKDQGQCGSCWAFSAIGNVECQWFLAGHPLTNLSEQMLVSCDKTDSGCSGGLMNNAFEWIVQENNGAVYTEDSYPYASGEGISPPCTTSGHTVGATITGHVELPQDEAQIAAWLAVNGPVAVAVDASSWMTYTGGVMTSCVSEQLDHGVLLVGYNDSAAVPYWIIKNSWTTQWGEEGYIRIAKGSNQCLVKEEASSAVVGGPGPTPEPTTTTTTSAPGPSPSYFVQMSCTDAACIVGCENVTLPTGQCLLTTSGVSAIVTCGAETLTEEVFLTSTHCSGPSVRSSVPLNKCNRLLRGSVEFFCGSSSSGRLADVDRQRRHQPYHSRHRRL
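Sodium acetate buffer (100 mM, pH 5.5) containing 5 mM DTT and 0.01% Triton X-100 hosted 1.5 nM cruzain and test compound for 15 min at room temperature. Cleavage of 2 uM Z-FR-AMC was then tracked by fluorescence.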
Cruzain noTriton: inhibitors of Trypanosoma cruzi cruzain without detergent; P25779; purified cruzain, Z-FR-AMC fluorescence, no detergent; Potency, µM, inactives show max response, negative = inhibition, usual class: inhibitors; 200,000 tested, 2.3% active; AID 1476;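 further: potency means the concentration at half of the fitted maximal effect; plate controls were enzyme without inhibitor for no effect and buffer without enzyme for full effect; nearly all actives have a fitted effect of over 40% in size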
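Detergent-free condition (0.00005% Triton X-100) in acetate buffer pH 5.5 with DTT. 1.5 nM enzyme and compound were pre-mixed 15 min, then 2 uM Z-FR-AMC substrate added; reaction progress from fluorescence change between first and third reads (60 s).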
NS1 inh valid: validation of influenza NS1 protein function inhibitors. influenza NS1 function cell assay, 15-point titration. 1,400 tested, under 10 active. AID 492980. activity change, negative = inhibition, % at 32.9 µM. shares compounds with NS1 function inh; calls by dose curve; further: 0% is about no effect
An asterisk follows results filed as active; ? = inconclusive; · = no result given. Many of the other results were omitted from the sample, so hits are more common in it than they were. Unless noted, the call rests on the fitted dose curve; in most records, active means well fitted curve in the direction sought with a large enough effect; inconclusive means small, poorly fitted or top-dose-only effect, or another doubt; inactive means no such curve, though single readings can be large; an effect the other way counts as inactive or inconclusive.

SMILES	NS1 function inh	Cruzain Triton	Cruzain noTriton	NS1 inh valid
CC[C@H](C)[C@@H](NC(=O)O[C@@H]1C(=O)c2ccc(OC)cc2O[C@H]1c1cccc(C(F)(F)F)c1)C(=O)OC	·	5.3%	-2.7%	·
COc1cc(Cl)c(C)cc1NC(=O)c1cc2ccc3cccnc3c2[nH]1	·	-2.4%	?	·
ClC1=C(Cl)C2(Cl)C3C(Cl)C(Cl)CC3C1(Cl)C2(Cl)Cl (configuration not stated)	·	6.6%	-7.5%	·
O=C(CSc1nc(=O)[nH]c2c1CCCC2)NCc1ccccc1	·	0.6%	-2.8%	·
Cc1ccc(C)c(N2CCN(C(=O)c3cc4c(=O)n(Cc5ccco5)ccc4nc3C)CC2)c1	·	-8.1%	?	·
O=C(CC1NCCNC1=O)Nc1ccc2c(c1)OCO2 (configuration not stated)	1.12µM*	0.7%	-3.4%	5.5
CN1C(=O)/C(=C\c2ccccc2OCc2ccccc2)SC1=S	1.2%	·	·	·
COc1cccc([C@@H]2Oc3ccc(OC)cc3C(=O)[C@H]2OC(=O)NS(=O)(=O)c2ccc(C)cc2)c1	·	-3.8%	-0.6%	·
CC1(C)CC2CC(C)(CN2S(=O)(=O)c2ccc(C(=O)Nc3ccc(S(=O)(=O)N4CCOCC4)cc3)cc2)C1 (configuration not stated)	5.5%	-5.4%	-1.8%	·
C=CCn1c(SCc2ccccc2)nc(O)cc1=O	6.31µM*	1.8%	0.0%	31.3
COC(=O)c1sc2nc(C)cc(C)c2c1N	3.1%	·	·	·
CCN(CC)CCN=Cc1c(O)n(CCc2ccccc2)c(=O)[nH]c1=O	?	-7.0%	-8.5%	·
COc1ccccc1NC(=O)CSc1nc2nccnc2c(=O)n1CCc1c[nH]c2ccccc12	·	-2.7%	3.6%	·
COC(=O)CSc1ncc2c(n1)-c1ccccc1N(Cc1cccc(F)c1)S2(=O)=O	·	-0.6%	-9.5%	·
Cn1c(=O)c(-c2cccc(C#N)c2)nc2cnc(Oc3ccccc3)nc21	·	-0.5%	-9.4%	·
CC1CC(C)CN(c2ccc(C(=O)NCc3ccc4c(c3)OCO4)cc2[N+](=O)[O-])C1 (configuration not stated)	10µM*	-7.6%	-1.8%	-16.8
Cc1ccc(CCNC(=O)CCSCc2ccc(Cl)cc2)cc1	-6.0%	1.1%	0.1%	·
Cc1ccc(CNC(=O)CN2C(=O)CC(c3ccc(C)c(C)c3)=Nc3ccccc32)cc1	·	-3.7%	-1.2%	·
c1ccc(OP(Oc2ccccc2)Oc2ccccc2)cc1	·	-0.1%	3.5%	·
Cc1ccc(Cn2cc(S(=O)(=O)c3ccc(Cl)cc3)c(=O)c3cc(F)ccc32)cc1	-0.6%	0.4%	?	·
COc1ccc(C2CC(c3ccccc3Cl)Nc3ncnn32)cc1OC (configuration not stated)	4.47µM*	0.4%	4.1%	?
Cc1nc(SCC(=O)NCc2ccco2)c2c3c(sc2n1)CCCC3	4.47µM*	-13.3%	9.7%	?
N#Cc1cccc(-c2ccc3ncnc(NCc4ccccc4)c3c2)c1	·	-7.3%	-9.6%	·
COc1ccccc1CN1CCNC(=O)C1=O	·	1.4%	-9.8%	·
COC(=O)[C@@]1(Cc2ccccc2)[C@H]2c3cc(C(=O)N4CCCC4)n(Cc4cc(F)cc5c4OCOC5)c3C[C@H]2CN1C(=O)c1ccccc1	·	-6.1%	?	·
SMILES	NS1 function inh	Cruzain Triton	Cruzain noTriton	NS1 inh valid
C=C1CCC2[C@](C)(CO)C(O)CC[C@]2(C)C1C/C=C1/C(=O)OCC1O (some centres not stated)	·	6.8%	-7.8%	·
CC[C@H](C)C(=O)O[C@H]1CCC=C2C=C[C@H](C)[C@H](CC[C@@H]3C[C@H](O)CC(=O)O3)C21 (some centres not stated)	-33.7%	-6.1%	?	·
Cc1nc(-c2ccc(S(=O)(=O)NCc3ccc(N(C)C)cc3)cc2)co1	·	-4.6%	-10.1%	·
CC(C)Cc1nnc(NC(=O)CCC(=O)N2CCN(c3ccccn3)CC2)s1	-1.5%	-3.5%	-11.5%	·
O=C(COC(=O)c1n[nH]c2ccccc12)Nc1ccc(S(=O)(=O)N2CCCC2)cc1	0.4%	0.7%	-16.9%	·
FC(F)(F)c1ccccc1-c1nc(Nc2ccncc2)c2ccccc2n1	·	-23.7%	16.2%	·
Cc1ccc(S(=O)(=O)N(Cc2ccccc2)c2ccccc2C(=O)Nc2ccccc2C(=O)NCc2ccco2)cc1	7.94µM*	-3.1%	-27.3%	-20.5
Cc1c(C(=O)O)oc2ccc(S(=O)(=O)NCCC3=CCCCC3)cc12	10µM*	-2.4%	-18.1%	17.2
Cc1cc(C)c(-c2cc(NC(=O)COC(=O)c3ccc(CO)cc3)n(-c3ccccc3)n2)cc1C	11.2µM*	-6.0%	21.5%	-14.3
Cc1nn(-c2ccc(N3CCCCC3)nn2)c(C)c1CCC(=O)Nc1ccc(F)cc1F	·	-0.4%	23.0%	·
CCCOc1ccc(-c2cccc(NS(=O)(=O)c3cc(OC)ccc3OC)c2)nn1	·	-6.0%	-15.1%	·
N=c1c2c(n(Cc3ccc(F)cc3)c3c1CCC3)CCC2	1µM*	2.4%	-2.6%	-29.3
